High-throughput results: PubChem, National Center for Advancing Translational Sciences (NCATS)
Pf Dd2 growth = blocks in vitro growth of P. falciparum Dd2. P. falciparum Dd2 growth, SYBR Green, 72 h. Potency, µM (top dose mostly 28.9 µM), actives largely listed as inhibitors. hit rate 4.3% among 120,000. AID 1347417; active = well fitted inhibition curve with a large enough effect; note: nearly all actives have a fitted effect of over 65% in size
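Readout: SYBR Green fluorescence, 485 nm excitation, 535 nm emission, after ~16 h lysis at 37C. Before that, Dd2-infected red cells (2.5% hematocrit) grew 72 h with compound, 29 uM top final concentration.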
Numbers stand for hits; [ ] = remark or other dose. The sample as a whole holds a higher share of hits than the screen did.

`COC1C(=O)N(C2CCN(C(=O)Nc3ccc4c(c3)OCCO4)CC2)C12CCOCC2` (stereo not given) gave Pf Dd2 growth inactive.
For O=C(NCC1CC1)c1cccc(OC2CN(Cc3ccc(F)cc3Cl)C2)c1 the results were Pf Dd2 growth 11µM.
`Cc1noc2c(NCC3CCOCC3)cc(-c3ccc(Cl)cc3)nc12` gave Pf Dd2 growth inactive.
Cc1cc2nc3n(c(=O)c2n1CC(=O)Nc1ccccc1Cl)CCCCC3 was read as Pf Dd2 growth inactive.
For CNC(=O)c1nnn2cc(C)[nH]c(=O)c12 the results were Pf Dd2 growth inactive.
Cc1cc(C(=O)N2CCCC2c2nncn2CCN(C)C)n(C)n1 (stereo not given) was read as Pf Dd2 growth inactive.
`O=C(CC(F)(F)F)N1CCC(N2C(=O)C3(CCCC3)C2c2ccccc2)CC1` (stereo not given) gave Pf Dd2 growth 6.31µM.
`O=C1CC(c2ccccc2)N(S(=O)(=O)c2ccccc2)CCCCCN1` (stereo not given) gave Pf Dd2 growth inactive.
For COc1cccc(CNC(=O)c2c[nH]c3ncccc23)c1 the results were Pf Dd2 growth inactive.
For CCNC(=O)N[C@H]1[C@H](O)[C@@H](N2CCCCC2)[C@@H]2OC[C@H]1O2 the results were Pf Dd2 growth inactive.
COc1ccccc1CNC(=O)[C@H]1CN2CC[C@H]1C[C@@H]2Cn1cc(-c2ccccn2)nn1 was read as Pf Dd2 growth inactive.
`CN1CCCCCCN(S(=O)(=O)c2cccc(F)c2)[C@H]2CCC[C@H]2C1=O` gave Pf Dd2 growth 2.5µM.
For Cc1ccc(C(=O)N2CCc3sc(C(=O)NCc4ccc(F)cc4F)cc3C2)cc1 the results were Pf Dd2 growth inactive.
CN(CC1CCOCC1)C(=O)Nc1ccc(Cl)cc1F was read as Pf Dd2 growth inactive.
Screening Cc1ccc(C)c(NC(=O)N2CCC(OC3CCN(S(C)(=O)=O)CC3)CC2)c1 returned Pf Dd2 growth inactive.
`CCC(C)(C)C1CCc2c(sc(NC(=O)C3c4ccccc4Oc4ccccc43)c2C(N)=O)C1` (stereo not given) gave Pf Dd2 growth inactive.
COCC1CN(C(=O)C2(c3ccccc3)CC2)CC12CCOCC2 (stereo not given) was read as Pf Dd2 growth inactive.
Screening CC1(C)Cc2nc(C(C)(C)C)ncc2C(NC(=O)CCCN2CCCC2=O)C1 (stereo not given) returned Pf Dd2 growth inactive.
`COc1cccc(C(=O)Nc2ccccc2-c2nc3ccccc3s2)c1` gave Pf Dd2 growth inactive.
CCS(=O)(=O)c1ncc(CN(C)Cc2cn(C)nc2C)n1CCc1ccccc1 was read as Pf Dd2 growth inactive.
COc1ccc(-c2cn3cc(C(=O)NCC(N)=O)nc3c(=O)n2CC2CC2)c(F)c1 was read as Pf Dd2 growth inactive.
COCCCNC(=O)N1CCCCCCN(C)C(=O)[C@@H]2CCC[C@@H]21 was read as Pf Dd2 growth inactive.
Screening CCOC(=O)C1=C(CN2CCN(c3cccc(Cl)c3)CC2)NC(=O)NC1c1ccc(Cl)cc1 (stereo not given) returned Pf Dd2 growth inactive.
Cc1noc(C)c1-c1cc2cc(CN(C)C)oc2c(-c2ccc([S+](C)(=O)[O-])cc2)n1 was read as Pf Dd2 growth 8.9µM.
CCOC(=O)c1c(C)n(-c2ccc(OC)cc2)c2ccc(OC(=O)COc3ccccc3)cc12 was read as Pf Dd2 growth 11µM.
COc1ccccc1CC(=O)N1CCc2nn(C)c(=O)n2CC1 was read as Pf Dd2 growth inactive.
Screening COc1ccc(OC)c(NC(=O)c2c(OC)cc(=O)n3c2CCCC3)c1 returned Pf Dd2 growth inactive.
COCC(=O)NC1CCC12CCN(C(=O)NC1CCCCC1)CC2 (stereo not given) was read as Pf Dd2 growth inactive.
`CCCCc1ncc(CN2CCCC(c3cccc(C(=O)O)c3)C2)[nH]1` (stereo not given) gave Pf Dd2 growth inactive.
`Cc1ccc(NC(=O)c2nc(S(=O)(=O)Cc3ccc(F)cc3)ncc2Cl)cc1C` gave Pf Dd2 growth inactive[5.79 µM].
Cc1ccc(-c2c3c(=O)n(C)c(=O)n(C)c3c3c(-c4cccc(C)c4)nc4ccccc4n23)cc1 was read as Pf Dd2 growth inactive.
CCOc1ccc(C(=O)NC2CCN(c3cn[nH]c(=O)c3)CC2)cc1 was read as Pf Dd2 growth inactive.
Cc1ccc(-c2ncc(NC(=O)c3ccccc3C(F)(F)F)cn2)cc1 was read as Pf Dd2 growth inactive.
